Results on 40 molecules are retold here after PubChem BioAssay (NCATS).

Inconclusive results are not listed. Where a call stands in place of a potency, no number is given. A number with no mark means an inactive call. Activity calls are given as the source filed them. The call rests on the fitted dose curve; in most records, active means well fitted inhibition curve with a large enough effect; inconclusive means small, poorly fitted or top-dose-only effect; inactive means flat fitted curve, though single readings scatter.
Potency means the concentration at half of the fitted maximal effect.

This assay has as its system MCC-26. The assay is described as follows: qHTS assay to identify novel small-molecules to repurpose for Merkel cell carcinoma treatment (AID 1296009). Further: nearly all actives have a fitted effect of over 60% in size. As to conditions: MCC and control cell lines, CellTiter-Glo viability, 72 h; series mostly up to 46 µM. The text has this:
MCC is a rare and aggressive neuroendocrine skin cancer with limited treatment options. Approximately 80% of MCCs have the Merkel cell polyomavirus (MCPyV) DNA integrated into the host genome (virus-positive: VP-MCC) and viral oncogenes drive oncogenesis. The remaining MCCs are virus-negative (VN-MCC) and are caused by UV mutagenesis. To identify novel treatments for VP-MCC and/or VN-MCC we screened three VP-MCC cell lines (WAGA, MKL-1, MKL-2), three VN-MCC cell lines (MCC-13, MCC-26, UISO), and four immortalized, non-transformed control cell lines (HaCaT, HEK293T, CRL7250, NIH-3T3) against ~2,400 compounds in the NCGC Pharmaceutical Collection (NPC) and ~1,900 compounds in the Mechanism Interrogation PlatE (MiPE). Using cell viability as a readout (CellTiter-Glo assay) we found both overlapping and distinct drugs that can be repurposed for the treatment of VP-MCC and VN-MCC.
A high-throughput screen was conducted in 1536-well white flat bottom plates (Corning) on a Kalypsys robotic system. Cell lines WAGA, MKL-1, MKL-2, MCC-13, MCC-26, UISO, HaCaT, HEK293T, CRL7250, and NIH-3T3 were screened against 2 small molecule annotated drug libraries NPC and MIPE in dose response (8 and 11 pt. respectively) measuring cell viability after 72 hours of incubation. […] A 1,536 pintool (Kalypsys) was used to transfer 23 nL of compound in DMSO to the 1,536-well assay plates. After 72 hr incubation at 37 degree celsius, 2.5 uL of CellTiter-Glo (Promega) was dispensed into each well using a BiorapTR. Plates were incubated at room temperature for 10 min, transferred to a ViewLux (PerkinElmer) and the luminescence was recorded using an exposure time of 2 seconds. Relative luminescence units (RLUs) were normalized to in-plate controls (no cells as a positive (cytotoxicity) control, DMSO as negative control) and the normalized data was processed using NCATS in-house software.
Background: Quantitative high-throughput screening tests each substance at several concentrations.
As for `NCC(=O)CCC(=O)O`, the Potency result is “inactive”.
The same measure, in the same setting: to `O=C1O[C@H](CO)[C@@H](O)[C@H](O)[C@H]1O` belongs “inactive”; to `COc1cc(C)c(Cc2cnc(N)nc2N)cc1OC`, “inactive”.
Consider `CN(C)CCN(Cc1ccccc1)c1ccccn1`, for which the Potency result was “inactive”.
On the same count and under the same terms, under `CC1=C(CC(=O)O)c2cc(F)ccc2/C1=C\c1ccc(S(C)(=O)=O)cc1` stands “inactive”.
For the molecule `Cc1ncc(COP(=O)(O)O)c(C=O)c1O`, the Potency entry was “inactive”.
In the case of `CCOc1nc2cccc(C(=O)O)c2n1Cc1ccc(-c2ccccc2-c2nn[nH]n2)cc1`, the Potency entry is “inactive”.
On the same count and under the same terms, under `CC1(C)CO[C@@H](CC(=O)O)CN1` stands “inactive”.
The same measure, in the same setting: under `COc1cc(C(=O)N2CCOCC2)cc(OC)c1OC` stands “inactive”.
The same measure, in the same setting: under `CC1=C(/C=C/C(C)=C/C=C/C(C)=C/C(=O)O)C(C)(C)CCC1` stands “inactive”; under `O=C(O)CN1C(=O)c2cccc3cccc(c23)C1=O`, “inactive”.
For `COc1ccc2cc1Oc1cc3c(cc1OC)CC[N+](C)(C)[C@H]3Cc1ccc(cc1)Oc1c(OC)c(OC)cc3c1[C@@H](C2)[N+](C)(C)CC3`, the Potency entry is “inactive”.
In the case of `COC(=O)[C@H]1[C@H]2C[C@@H]3c4[nH]c5cc(OC)ccc5c4CCN3C[C@H]2C[C@@H](OC(=O)COc2ccc(OC)cc2)[C@@H]1OC`, the Potency result was “inactive”.
Same read-out and setting: to `C[C@]12C[C@H](O)[C@H]3[C@@H](CCC4=CC(=O)CC[C@@]43C)[C@@H]1CC[C@@H]2C(=O)CO` belongs “inactive”; to `O=C(O)[C@@H]1CSCN1`, “inactive”; to `OCCN1CCN(CCCN2c3ccccc3Sc3ccc(Cl)cc32)CC1`, 26.6 µM (active).
As for `CC(C)(C)C(=O)NCCCC(=O)O`, the Potency entry was “inactive”.
The same measure, in the same setting: under `Nc1ccc(S(=O)(=O)Nc2ccccc2)cc1` stands “inactive”; under `Cc1ccc(C(C)C)cc2c(C)ccc1-2`, “inactive”; under `CCOC(=O)c1ccc(O)cc1`, “inactive”.
Same read-out and setting: under `CC(=O)NC(Cc1ccccc1)C(=O)O` (stereo not given) stands “inactive”; under `CNCCCC1c2ccccc2C=Cc2ccccc21`, “inactive”; under `CC(C)C(=O)c1c(C(C)C)nn2ccccc12`, “inactive”.
On the same count and under the same terms, under `Cn1cc[nH]c1=S` stands “inactive”.
In the case of `CCCCOC(=O)c1ccc(O)cc1`, the Potency entry is “inactive”.
The same measure, in the same setting: under `CCN(CC)CCSC(=O)C(c1ccccc1)c1ccccc1` stands “inactive”.
`CC1(C)OC(=O)NC1=O`: the Potency result was “inactive”.
For the molecule `Cc1cc(C(C#N)c2ccc(Cl)cc2)c(Cl)cc1NC(=O)c1cc(I)cc(I)c1O` (stereo not given), the Potency entry is “inactive”.
In the case of `O=S(=O)(O)c1cc(I)c(O)c2ncccc12`, the Potency entry was “inactive”.
In the case of `O=c1cc[nH]c(=S)[nH]1`, the Potency entry is “inactive”.
The same measure, in the same setting: to `CN(C)CCOC(C)(c1ccccc1)c1ccccn1` (stereo not given) belongs “inactive”; to `CC(=O)Nc1ccc(/C=N/NC(N)=S)cc1`, “inactive”.
In the case of `C/C(=C(\CCOP(=O)(O)O)SC(=O)c1ccccc1)N(C=O)Cc1cnc(C)nc1N`, the activity change, negative = cytotoxicity was 20.3% [at 4.84 µM].
With `Cn1c(=O)c2c(ncn2CC2OCCO2)n(C)c1=O`, the Potency result is “inactive”.
Regarding `O=C1c2c(O)cccc2Cc2cccc(O)c21`, the Potency entry was “inactive”.
Same read-out and setting: under `CN1CCOC(c2ccccc2)c2ccccc2C1` (stereo not given) stands “inactive”; under `O=C1O[C@H]([C@@H](O)CO)C(O)=C1O`, “inactive”.
With `C[C@H]1O[C@H](O[C@H]2[C@H](O)[C@@H](O)[C@@H](O[C@H]3[C@H](O)[C@@H](O)[C@H](O)O[C@@H]3CO)O[C@@H]2CO)[C@H](O)[C@@H](O)[C@@H]1N[C@H]1C=C(CO)[C@@H](O)[C@H](O)[C@H]1O`, the Potency result is “inactive”.
For the molecule `Cc1c(O)cccc1C(=O)N[C@@H](CSc1ccccc1)[C@H](O)CN1C[C@H]2CCCC[C@H]2C[C@H]1C(=O)NC(C)(C)C`, the Potency result is “inactive”.
As to `O=C1NS(=O)(=O)c2ccccc21`, the Potency entry was “inactive”.
